Laboratory results reported in PubChem BioAssay (Tox21).
Records with an inconclusive call do not appear. A number with no mark means an inactive call. The source made the active and inactive calls. Calls come from the whole dose curve; as a rule, active = well fitted cell-killing curve with a large enough effect in the repeat runs; inconclusive = weak or mixed curves; inactive = flat fitted curve, though single readings scatter.
% is set by controls: 0 for no effect and ±100 for the full control effect.

Experiment: qHTS assay to identify small molecule antagonists of the TGF-beta/Smad signaling pathway - cell viability counter screen (AID 1346824); note: nearly all actives have a fitted effect of over 50% in size
Conditions: SBE-bla HEK293T viability, CellTiter-Glo luminescence; series mostly up to 76.8 µM
Source text: U.S. Tox21 Program National Center for Advancing Translational Sciences [NCATS] NIH Chemical Genomics Center [NCGC] U.S. Environmental Protection Agency [EPA] National Institutes of Environmental Health Sciences [NIEHS] National Toxicology Program [NTP] U.S. Food and Drug Administration [FDA] Tox21 Assay Overview: Transforming growth factor beta (TGF-beta) superfamily consists of a large number of structurally related dimeric proteins that act as hormones or local mediators in regulating a wide range of biological functions. This superfamily includes TGF-betas themselves, the bone morphogenetic proteins (BMPs) and the activins. These ligands induce oligomerization of serine/threonine receptor kinases and phosphorylate the cytoplasmic signaling molecules of Smad protein family. CellSensor SBE-bla HEK 293T cell line (Life Technologies, Carlsbad, CA), responsive to TGF-beta was used to screen Tox21 10K compound library for identification of agonists/antagonists of the Smad signaling pathway. This cell line contains a beta-lactamase reporter gene under control of the Smad binding element (SBE) stably integrated into HEK 293T cells. Also cytotoxicity of the compounds was tested in parallel by measuring the cell viability using CellTiter-Glo assay system in the same wells.
Tox21 Assay Protocol Summary: SBE-bla HEK 293T cells were dispensed at 4,000/well in 5 uL of assay medium into black wall/clear-bottom 1536-well plates using a Multidrop Combi (ThermoFisher Scientific, Waltham, MA) dispenser. After the assay plates were incubated at 37 C and 5% CO2 for an overnight, 23 nL of compounds dissolved in DMSO, positive controls or DMSO only was transferred to the assay plate by a Pintool station (Kalypsys, San Diego, CA). Compound transfer was followed by the addition of 1 uL of 0.25 ng/mL TGF-beta1 or assay buffer using two separate tips of Flying Reagent Dispenser (FRD, Aurora Discovery, San Diego, CA). The assay plates were incubated at 37 C and 5% CO2 for 5 hr. One uL of LiveBLAzer B/G FRET substrate (Life Technologies) was added using a Flying Reagent Dispenser (FRD, Aurora Discovery, San Diego, CA) and the plates were incubated at room temperature for 2 hr. Fluorescence intensity (405 nm excitation, 460 nm and 530 nm emissions) was measured using an Envision plate reader (PerkinElmer, Shelton, CT). For cytotoxicity read, 4 uL of CellTiter-Glo reagent (Promega Corporation, Madison, WI) was added to each well of the assay plates using FRD. After 30 min incubation at room temperature, the luminescence intensity was measured using ViewLux plate reader (PerkinElmer).
In the case of CCC(C(=O)NC(N)=O)c1ccccc1 (stereo not given), the outcome is reported as “inactive”. With NC(N)=NS(=O)(=O)c1ccc(N)cc1 the outcome was “inactive”. In the case of C/C=C1\C(=O)C[C@H]2[C@@H]3CCC4=CC(=O)CC[C@]4(C)[C@H]3CC[C@]12C, the outcome is reported as “inactive”. In the case of c1cc(CN2CCCCC2)cc(OCCCNc2nc3ccccc3s2)c1, the outcome is reported as “inactive”. In the case of OCc1ccccn1, the outcome is reported as “inactive”. For O=C(O)Cc1cc(I)c(Oc2cc(I)c(O)c(I)c2)c(I)c1, the outcome was “inactive”. In the case of Cc1ccccc1C(=O)O, the outcome is reported as “inactive”. For Nc1ncnc2c1ncn2Cc1c(F)cccc1Cl, the outcome was “inactive”. For CCCCCCCCN(C)CCCCCCCC, the outcome was “inactive”. In the case of Nc1ccn(C2CO[C@H](CO)O2)c(=O)n1 (stereo not given in full), the outcome is reported as “inactive”. In the case of Cc1ncc(CSSCc2cnc(C)c(O)c2CO)c(CO)c1O, the outcome is reported as “inactive”. In the case of CCOC(=O)Cn1c(=O)sc2cccc(Cl)c21, the outcome is reported as “inactive”. In the case of CN(C)CCn1nnnc1SCC1=C(C(=O)O)N2C(=O)[C@@H](NC(=O)Cc3csc(N)n3)[C@H]2SC1, the outcome is reported as “inactive”. In the case of c1ccc(CCCc2ccccn2)cc1, the outcome is reported as “inactive”. With C[C@H]1O[C@@H](n2cc(F)c(=O)[nH]c2=O)[C@H](O)[C@@H]1O the outcome was “inactive”. With N[C@@H](CS)C(=O)O the outcome was “inactive”. For NC1CCN(c2cccc(Cl)n2)CC1, the outcome was “inactive”. For C=C(C)C(=O)NCCC[N+](C)(C)C, the outcome was “inactive”. In the case of CNc1ncnc2nc[nH]c12, the outcome is reported as “inactive”. For CCC(C)OC(=O)N1CCCCC1CCO (stereo not given), the outcome was “inactive”. In the case of COc1nc(C)nc(N)n1, the outcome is reported as “inactive”. With CCCc1ccc(N)cc1 the outcome was “inactive”. For NS(=O)(=O)c1cc2c(cc1Cl)NC(CSCc1ccccc1)=NS2(=O)=O, the outcome was “inactive”. In the case of CC12CCC(CC1=O)C2(C)C (stereo not given), the outcome is reported as “inactive”. In the case of CC(C)COC(=O)c1ccccc1O, the outcome is reported as “inactive”. With OC/C=C/c1ccccc1 the outcome was “inactive”. With CCCCCCOC(=O)CC(CC(=O)OCCCCCC)(OC(=O)CCC)C(=O)OCCCCCC the outcome was “inactive”. In the case of CN(C)C(=O)C(CCN1CCC(O)(c2ccc(Cl)cc2)CC1)(c1ccccc1)c1ccccc1, the outcome is reported as “inactive”. For CCC(=O)c1cccc(Cl)c1, the outcome was “inactive”. For CCCOc1ccccc1-c1nc2n[nH]nc2c(=O)[nH]1, the outcome was “inactive”. In the case of COc1ccc(COC=O)cc1, the outcome is reported as “inactive”. With NC(=O)c1c(Cl)cccc1Cl the outcome was “inactive”. With COC[C@H](c1ccc(C(F)(F)F)cc1)N1CCN(C2(C)CCN(C(=O)c3c(C)ncnc3C)CC2)C[C@H]1C the outcome was “inactive”. For CCCCCOC(=O)Nc1nc(=O)n([C@@H]2O[C@H](C)[C@@H](O)[C@H]2O)cc1F, the outcome was “inactive”. For CCCC(C)C(=O)O (stereo not given), the outcome was “inactive”. With CCCCN(CCO)CCO the outcome was “inactive”. In the case of CCCCCCCCCCCCCCCCCC(=O)OCCCCCCCCCCCCCC(C)C, the outcome is reported as “inactive”. For CC(C)c1cccc(C(C)C)c1N, the outcome was “inactive”. For CN(C)C(=O)Nc1ccccc1, the outcome was “inactive”. C=C(C)C(=O)OCCCCCCCCCCCCCCCCCC gave a viability change, negative = cytotoxic of 11% [at 15.8 µM].
